In the library only some 4.1% were active in any assay of this set; here they are far more common.
hcDAF12 agonist: H. contortus DAF-12 activation, primary screen. HEK293 hcDAF-12 lit1-tk-luc reporter, luminescence; 0% DMSO, 100% Δ7-dafachronic acid. activation, % at 6.8 µM. hit rate 1.4% among 370,000. AID 652067;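 active means activation above the mean of all tested compounds plus 3 SD, cut at about 5.5% in these data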;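 further: 100% = response to 3 µM Δ7-dafachronic acid high control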
ssDAF12 agonist: S. stercoralis DAF-12 activation, primary screen; HEK293 ssDAF-12/GRIP1 lit1-tk-luc reporter, luminescence; % of 3 µM dafachronic acid response; activation, % at 6.8 µM; hit rate 1% among 370,000;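 active means activation above the mean over all tested compounds plus 3 SD, cut at about 0.9% in these data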;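 further: 0% = DMSO-only wells and 100% = 3 µM delta7-dafachronic acid wells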
DAX1 inh-1: inhibitors of DAX1 repression of SF-1 activated StAR promoter | AID 652010 | hit rate 1.1% among 370,000 | HEK293T StAR-luciferase reporter, SF-1/DAX-1 repression relief | inhibition, % at 6.8 µM;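 active means inhibition above the mean over all tested compounds plus 3 SD, cut at about 3.6% in these data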;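 further: 0% = DAX-1 cells with DMSO and 100% = cells lacking DAX-1 with DMSO; higher inhibition means more luminescence from relief of DAX-1 repression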
hgDAF-12 ag: activates the H. glycines DAF-12 receptor ligand-binding domain | AID 687014 | HEK293 GAL4-hgDAF12 UAS-luciferase reporter, agonist luminescence; normalized to butyrate control | hit rate 1.8% among 370,000 | activation, % at 6.8 µM;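 active means activation above a cutoff set at the mean of all screened compounds plus 3 SD, cut at about 10% in these data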;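 further: 0% = DMSO wells and 100% = sodium butyrate wells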
DAX1 inh-2: inhibits human nuclear receptor DAX1 | hit rate 0.99% among 340,000 | HEK293 Gal4-DAX1 luciferase reporter, luminescence | inhibition, % at 6.75 µM;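 active means inhibition above the mean over all tested compounds plus 3 SD, cut at about 4.2% in these data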;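 further: 0% = DAX1-transfected cells with DMSO and 100% = empty-vector control cells with DMSO; inhibition shows as a rise in luminescence from relieved DAX1 repression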
Target sequence (P51843 207-470 limits assumed): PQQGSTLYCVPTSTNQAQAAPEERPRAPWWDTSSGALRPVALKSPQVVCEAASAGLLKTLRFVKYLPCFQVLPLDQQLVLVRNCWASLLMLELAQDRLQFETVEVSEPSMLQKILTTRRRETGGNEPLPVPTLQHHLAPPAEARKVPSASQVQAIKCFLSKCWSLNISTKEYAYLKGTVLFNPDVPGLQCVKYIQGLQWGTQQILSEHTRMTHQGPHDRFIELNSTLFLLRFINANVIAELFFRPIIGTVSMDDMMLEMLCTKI
LXRb hcDAF ctr: counter-screen for hcDAF-12 agonists: agonists of human LXR-beta; shares compounds with hcDAF12 agonist; HEK293 Gal4-LXR tk-luc reporter, luminescence, 24 h; normalized: DMSO 0%, positive control 100%; activation, % at 6.8 µM; 3,400 tested, under 10 active;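 active means mean percent activation of the reporter above a cutoff set as the average over tested compounds plus their standard deviation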
Target sequence (P55055 whole entry, looked up, the tested form may be a part): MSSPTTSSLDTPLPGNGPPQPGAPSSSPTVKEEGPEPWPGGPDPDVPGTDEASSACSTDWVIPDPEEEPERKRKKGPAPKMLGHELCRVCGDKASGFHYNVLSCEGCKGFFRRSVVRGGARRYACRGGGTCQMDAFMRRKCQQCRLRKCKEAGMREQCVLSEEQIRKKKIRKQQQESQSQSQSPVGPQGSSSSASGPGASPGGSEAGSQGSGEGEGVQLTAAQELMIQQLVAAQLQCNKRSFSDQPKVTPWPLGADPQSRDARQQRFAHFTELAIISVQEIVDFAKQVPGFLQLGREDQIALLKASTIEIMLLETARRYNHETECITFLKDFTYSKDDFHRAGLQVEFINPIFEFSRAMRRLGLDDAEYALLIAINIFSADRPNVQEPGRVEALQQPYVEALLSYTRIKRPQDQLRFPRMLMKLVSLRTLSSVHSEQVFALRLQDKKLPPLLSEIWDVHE
hcDAF12 ag: hcDAF-12 agonism, confirmation assay. activation, % at 6.8 µM. shares compounds with hcDAF12 agonist. hit rate 61% among 3,400. HEK293 hcDAF-12 lit1-tk-luc reporter, luminescence; % of Δ7-dafachronic acid response;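 active means mean activation across triplicate tests above the threshold derived from the earlier primary screen, cut at about 5.5% in these data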;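 further: 0% = DMSO only wells and 100% = 3 µM Δ7-dafachronic acid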
hgDAF12 ag: confirmation of H. glycines DAF-12 agonists. hit rate 80% among 3,300. HEK293 GAL4-hgDAF12 luciferase reporter, agonist mode; percent of butyrate response. AID 743050. shares compounds with hgDAF-12 ag. activation, % at 6.8 µM;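 active means mean activation over triplicate wells above the hit cutoff derived from the earlier primary screen, cut at about 11% in these data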;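 further: 0% = DMSO low control and 100% = 2 mM sodium butyrate high control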
LXR ag 2: counter-screen for DAF-12 agonists: agonists of human LXR-beta; shares compounds with hgDAF-12 ag; HEK293 Gal4-LXR luciferase reporter, 24 h; activation, % at 6.8 µM; 3,300 tested, under 10 active;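 active means mean activation of the triplicate above a set limit carried over from the primary screen, none filed active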
The depositor's hits bear a star; · = not tested or not shown.

SMILES | hcDAF12 agonist | ssDAF12 agonist | DAX1 inh-1 | hgDAF-12 ag | DAX1 inh-2 | LXRb hcDAF ctr | hcDAF12 ag | hgDAF12 ag | LXR ag 2
CN(CCN1CCOCC1)Cc1nc(-c2cccs2)no1 | 1 | -1 | 1 | 2 | 2 | · | · | · | ·
CCOC(=O)[C@@]12CCCC3=C1N(CCC3)C(=O)[C@H]2CC(=O)N1CCCCC1 | 2 | -1 | 0 | 0 | · | · | · | · | ·
O=C(N/N=C/c1c[nH]c2ccccc12)c1ccc2c(c1)OCCO2 | 13* | 1.7* | 1 | 18* | 3 | 1 | 7.0* | 23* | 1
COc1ccc(S(=O)(=O)N2CCC(c3nc4ccccc4o3)CC2)c(OC)c1 | -3 | -1 | -1 | 0 | · | · | · | · | ·
O=C(NCCc1ccccc1)OCc1cn(Cc2c(F)cccc2F)nn1 | -1 | -2 | 0 | 1 | · | · | · | · | ·
O=C(Nc1ccc(Cl)cc1)C1=Cc2ccccc2OC1 | 9.6* | 1.3* | 3 | 18* | 2 | 1 | 8.0* | 22* | 1
Oc1ccc(F)cc1-c1cc(-c2ccc3c(c2)OCCO3)n[nH]1 | 8.1* | 1.3* | 3 | 15* | 4.4* | 1 | 4 | 20* | 1
O=S(=O)(c1ccc(F)cc1)N1CCCc2nc(-c3ccccc3)ccc21 | 2 | -1 | 0 | 1 | · | · | · | · | ·
CCc1ccc(NC(=O)c2cc(C(C)C)on2)cc1 | 7.1* | 0 | 3 | 15* | 0 | 1 | 6.0* | 19* | 1
Cc1ccsc1/C=N/Nc1nc2ccccc2[nH]1 | 9.9* | -1 | 3.7* | 14* | 0 | 1 | 5 | 14* | 1
O=C(Nc1ccc(-c2nc3cccnc3s2)cc1)c1cccnc1Cl | 7.9* | 0 | 3.7* | 23* | 2 | 2 | 5.6* | 24* | 1
C#CCCN([C@H](C(=O)OC)C(C)CC)S(=O)(=O)c1ccccc1Br (stereo not given in full) | -3 | -2 | -1 | -3 | · | · | · | · | ·
O=C(Nc1ccc(Cl)cc1-c1nc2ccccc2s1)c1ccco1 | · | · | · | · | 0 | · | · | · | ·
COC(=O)c1sc(NC(=S)NC(=O)c2cccc(C)c2)nc1C | 1 | -1 | 0 | 3 | 0 | · | · | · | ·
O=C(Nc1ccc2c(c1)CCC2)c1cc2ccccc2o1 | 7.9* | 1.6* | 3 | 17* | 2 | 1 | 5 | 22* | 1
CC(C)(C)OC(=O)N(CCc1ccccc1)Cc1ccc(OCc2cccc(NC(=O)C3CC3)c2)cc1 | 0 | -1 | 0 | 1 | -1 | · | · | · | ·
Brc1c(-c2ccccc2)nc2n1Cc1ccccc1-2 | 11* | 1.8* | 2 | 16* | 4 | 1 | 11* | 18* | 1
C=CCN(Cc1ccc2c(c1)OCO2)C(C#CCCCC)C(C)C (stereo not given) | -2 | -1 | · | -1 | · | · | · | · | ·
O=C(CCc1nnc(CCc2c[nH]c3ccccc23)o1)NC1CCC1 | 7.6* | 1.1* | 2 | 16* | 3 | 0 | 6.2* | 12* | 0
Cc1ccc(COc2ccc(C)nc2[N+](=O)[O-])cc1 | 9.6* | 0 | 2 | 14* | · | 1 | 7.3* | 14* | 1
Cc1ccc(-n2c(CNc3cccc(Cl)c3)n[nH]c2=S)cc1 | -1 | -2 | 0 | -5 | 0 | · | · | · | ·
CCc1ccc(-c2cc(C(=O)O)c3ccccc3n2)s1 | 11* | 1.1* | 2 | 17* | -1 | 1 | 9.1* | 14* | 1
Cc1cc(=O)[nH]c(SCc2ccccc2)n1 | 1 | -1 | 0 | -2 | 0 | · | · | · | ·
O=C1CCC[C@H]2C[C@H](NCc3ccc(Cl)c(Cl)c3)CC[C@]23CCCN13 | -1 | -1 | · | -1 | · | · | · | · | ·
CCCC[C@H](C(=O)N(C)c1cccc(OC)c1)[C@@H](O)c1ccc(Cl)cc1 | -3 | -1 | -1 | -3 | · | · | · | · | ·
SMILES | hcDAF12 agonist | ssDAF12 agonist | DAX1 inh-1 | hgDAF-12 ag | DAX1 inh-2 | LXRb hcDAF ctr | hcDAF12 ag | hgDAF12 ag | LXR ag 2
Cc1ccn2cc(-c3ccc(Br)cc3)nc2c1 | 12* | 1 | 3.7* | 14* | -3 | 1 | 8.4* | 13* | 1
CN(C)[C@H]1CCN(c2cccc3c2S(=O)(=O)N2CC[C@@H](C2)O3)C1 | -4 | -1 | -1 | 1 | · | · | · | · | ·
O=C(CN1C(=O)CCC1=O)Nc1nc(-c2nc3ccccc3s2)cs1 | 7.6* | 1.2* | 4.5* | 16* | 1 | 1 | 4 | 12* | 0
COC(=O)N1Cc2ccnnc2CC1c1ccccc1-c1ccc(OC)cc1 (stereo not given) | 1 | -1 | 1 | -2 | · | · | · | · | ·
C#CCN(C(=O)c1cc(COc2ccc(C)c(C)c2)on1)C1CCCCC1 | -1 | -1 | 0 | -3 | 0 | · | · | · | ·
Cc1ccc(NC(=O)c2onc(C)c2Cl)cc1 | 9.1* | 1 | 3 | 18* | 2 | 1 | 12* | 16* | 0
N/C(=N\OC(=O)c1cc(Cl)ccc1Cl)c1ccccn1 | 17* | 2.2* | 3 | 18* | -1 | 2 | 16* | 21* | 1
COCC(=O)Nc1ccc2c(c1)OCO2 | -1 | -1 | 0 | -2 | -3 | · | · | · | ·
Cc1cc(-c2nc(-c3ccc(C(C)(C)C)cc3)no2)no1 | 2 | -1 | 1 | 9 | 1 | · | · | · | ·
CCCCCCC(=O)NC1CCCCN(Cc2ccccc2C)C1=O (stereo not given) | 1 | 0 | 0 | 2 | · | · | · | · | ·
COc1cccc(OCC(O)CN2CCN(c3ccc(F)cc3)CC2)c1 (stereo not given) | 0 | -1 | 0 | -3 | -1 | · | · | · | ·
COc1ccccc1NCc1nc2ccccc2n1C | 11* | 1.3* | · | 16* | · | 1 | 8.7* | 18* | 1
Cc1ccc2c(c1)c1nnc(SCC(=O)NC3CC3)nc1n2C | 2 | -1 | 0 | 4 | 0 | · | · | · | ·
Clc1nc2ccccc2cc1/C=N/Nc1nc2ccccc2[nH]1 | 9.3* | 1.7* | 2 | 14* | 0 | 1 | 14* | 17* | 1
COc1ccc(Nc2nccc(-c3cccc(N)c3)n2)cc1 | 13* | 1 | 2 | 34* | 2 | 2 | 8.7* | 21* | 1
